The campaign covered roughly 390,000 compounds. About 17,000 (4.4%) were called active. Not shown: some 8% with an inconclusive outcome. What follows is part of a selection rich in actives, with near analogues and random picks from the rest. A number with no mark means an inactive call. The call rests on the fitted dose curve; in most records, active means well fitted inhibition curve with a large enough effect; inconclusive means small, poorly fitted or top-dose-only effect; inactive means no such curve, though single readings can be large or run the other way.
Biological target: Lysine-specific demethylase 4A (Homo sapiens) (UniProt O75164)
Sequence (O75164 whole entry, looked up, the tested form may be a part): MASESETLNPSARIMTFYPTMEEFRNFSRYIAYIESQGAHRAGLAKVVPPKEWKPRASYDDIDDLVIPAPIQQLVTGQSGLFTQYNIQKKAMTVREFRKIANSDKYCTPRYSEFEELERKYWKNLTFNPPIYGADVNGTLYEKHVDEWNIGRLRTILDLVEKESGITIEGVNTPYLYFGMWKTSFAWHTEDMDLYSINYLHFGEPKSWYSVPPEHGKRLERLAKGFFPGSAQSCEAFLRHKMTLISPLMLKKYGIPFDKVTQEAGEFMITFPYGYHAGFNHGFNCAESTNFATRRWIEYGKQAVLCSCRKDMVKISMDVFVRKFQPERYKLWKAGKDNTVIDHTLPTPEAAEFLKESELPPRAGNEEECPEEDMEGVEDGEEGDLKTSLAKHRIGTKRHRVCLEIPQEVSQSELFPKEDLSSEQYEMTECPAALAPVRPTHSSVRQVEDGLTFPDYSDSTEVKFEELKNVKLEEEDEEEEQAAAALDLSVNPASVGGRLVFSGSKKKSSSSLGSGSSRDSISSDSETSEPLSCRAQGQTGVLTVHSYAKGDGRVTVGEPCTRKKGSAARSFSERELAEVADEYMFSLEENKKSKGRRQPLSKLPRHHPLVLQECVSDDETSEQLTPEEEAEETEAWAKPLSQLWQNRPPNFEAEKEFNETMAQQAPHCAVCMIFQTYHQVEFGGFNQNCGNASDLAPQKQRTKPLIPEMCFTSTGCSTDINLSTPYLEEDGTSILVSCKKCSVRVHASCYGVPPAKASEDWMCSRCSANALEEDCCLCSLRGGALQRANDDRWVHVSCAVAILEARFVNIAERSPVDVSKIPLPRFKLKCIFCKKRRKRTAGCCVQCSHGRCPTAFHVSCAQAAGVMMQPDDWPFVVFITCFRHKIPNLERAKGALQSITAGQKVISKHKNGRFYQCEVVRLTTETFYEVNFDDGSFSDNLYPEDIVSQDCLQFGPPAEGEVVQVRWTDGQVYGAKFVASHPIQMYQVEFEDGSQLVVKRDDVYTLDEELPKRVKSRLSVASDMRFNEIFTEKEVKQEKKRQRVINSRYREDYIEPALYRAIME
Test: qHTS Assay for Inhibitors of JMJD2A-Tudor Domain; further: nearly all actives have a fitted effect of over 50% in size
Settings: AlphaScreen JMJD2A-Tudor / H3K4me3 peptide binding; series mostly up to 114 µM; activity change, negative = inhibition: at the top concentration
Source text: JMJD2A is a jumonji-domain-containing lysine demethylase that uses Fe(II) together with 2-OG to effect oxidative demethylation of histones. Methylation is one of many […] modification that affect epigenetic transcription. […] It is proposed that the functions of JmjD2A binding to the histones, is to maintain marks after they are installed and to spread the modifications by […], establishing a self-propagating cycle for rapid methylation over a large area of chromatin. […] Thus, small molecule targeting of the JMJD2A-tudor domain interaction with its target methylhistone mark is expected to enable sophisticated experiments probing the fine regulatory pathways leading to selective demethylation of a given methyllysine locus based on the methylation state of adjacent histone marks. A quantitative high throughput AlphaScreen has been developed to identify small molecule inhibitors based on a protocol published by NCGC and SGC [4].
Although AlphaScreen has significant advantages with its utility in a variety of epigenetic target assays, the primary screening data provided in this deposition should be used with caution due to the prevalence of screening artifacts. The top compound concentration tested was high (>100uM) in this assay, which increases number of actives and potential artifacts. An AlphaScreen counterscreen is highly recommended to be run against any putative actives to eliminate non-specific artifacts. Alternatively, one can use other AlphaScreen assays in PubChem to filter out promiscuous hits.
[1] Lee, J. et al. Distinct binding modes specify the recognition of methylated histone H3K4 and H4K20 by JMJD2A-tudor. Nat Struct Mol Biol. 15(1); 109-11. 2008. PMID: 18084306
[2] Yasgar, et al. Compound Management for Quantitative High-Throughput Screening. JALA. 2008 Apr;13(2):79-89. PMID: 18496600
[3] Inglese, et al. Quantitative high-throughput screening: a titration-based approach that efficiently identifies biological activities in large chemical libraries. Proc Natl Acad Sci. 1;103(31):11473-8. 2006. PMID: 16864780
[4] Quinn et al. A homogeneous method for investigation of methyl-dependent protein-protein interactions in epigenetics. Nucleic Acids Res., 38(2):e11. 2010. PMID: […]
[5] Baell,Holloway. New substructure filters for removal of pan assay interference compounds (PAINS) from screening libraries and for their exclusion in bioassays. J Med Chem. 53(7):2719-40. 2010. PMID: 20131845
NIH Molecular Libraries Probe Production Network [MLPCN]
NIH Chemical Genomics Center [NCGC]
Structural Genomics Consortium (SGC)
To each well of a 1,536w plate, 2ul of JMJD2A-Tudor (final 100nM) and 1ul biotinylated histone peptide methylated at Lys4 [b-H3(1-18)K4me3] (final 50nM) were added in 1x PBS buffer, pH 7.4, containing 0.01% Tween-20, using a nanoliter dispenser. Formation of a protein-peptide complex proceeded at room temperature for 30 min. A Kalypsys pin-tool transferred 23nl of library compound solution in DMSO to each well. Following a 30 min incubation of the protein-peptide complex with compounds at room temperature, a mixture of 40 µg/mL each streptavidin-coated donor and nickel chelate acceptor AlphaScreen beads (final 10 µg/mL) was added in a 1ul dispense for a final volume of 4ul, followed by a brief centrifugation (1000 rpm, 1 min). Plates were incubated protected from the light for 20 min at room temperature. Microplates were then read on an EnVision multilabel plate reader using the 1,536 plate HTS AlphaScreen aperture (excitation time 80 ms, measurement time 240 ms).
On the % scale 0 is the no-effect control and ±100 the full control effect; potency means the concentration at half of the fitted maximal effect.

Structure (SMILES)	activity change, negative = inhibition	Potency
CCC(C(=O)Nc1cccc(Cl)c1C)n1nc(-c2ccc(C)cc2)ccc1=O (configuration not stated)	1.57%	
Cc1ccccc1CNC(=O)c1ccc(NC(=O)N2CCCCc3ccccc32)cc1	-8.67%	
COc1ccc(Cn2c(=S)[nH]c3cc(C(=O)NCCCN4CCOCC4)ccc3c2=O)cc1	-18.9%	
O=C(O)c1ccc(Cn2cnc3c(=S)nc[nH]c32)cc1		3.55 µM (active)
CCC(CO)Oc1cc(NCc2ccccc2)c2ncn(C3CCCC3)c2c1 (configuration not stated)		56.2 µM (active)
O=c1[nH]c(CSc2ncc(-c3ccc(F)cc3)n2Cc2ccco2)nc2ccccc12		35.5 µM (active)
COc1ccc(N2CCN(C3=NS(=O)(=O)C(c4cccc(Br)c4)=C3C)CC2)cc1	-12.9%	
CCN1CCN(c2ncnc3c2cnn3-c2ccc(C)c(C)c2)CC1	-21.7%	
Cc1ccc(-c2cc(-c3coc4ccccc4c3=O)c3c(n2)-c2cc(Cl)ccc2OC3)cc1	-7.84%	
CN(C)CCOC1c2ccccc2-c2ccccc21		1.41 µM (active)
Cc1cc([N+](=O)[O-])ccc1NS(=O)(=O)c1ccccc1	-13.1%	
CCN(C(=O)Cc1nc(N)n[nH]1)C1(C(=O)Nc2ccccc2)CCCCC1		100 µM (active)
Cc1ccc(-n2c(SCC(=O)Nc3cccc(F)c3)nc3c(oc4ccccc43)c2=O)cc1C	-10.9%	
Cn1nnnc1SCCCNCc1ccc(Cl)cc1	5.96%	
COc1ccc(C)cc1-n1c(-c2ccc(C)cc2)cc2c1CC(C)(C)CC2=O	-27.3%	
COc1ccc(-c2nc(=N)sn2-c2ccccc2)cc1		5.62 µM (active)
Cc1cccc(C)c1NC(=O)CNC(=O)C1CCCC1	-12.8%	
Cc1cccc(N2CCN(c3ccc(NC(=O)/C=C\C(=O)O)cc3)CC2)c1	-14.3% [at 11.4 µM]	
CC(=O)Nc1ccc(NC(=O)CCCc2nc(-c3ccc(C(C)(C)C)cc3)no2)cc1	-15.6%	
CC(C)C[C@H](NC(=O)N1CC(=O)Nc2ccccc21)C(=O)N[C@H](Cc1ccccc1)C(=O)O	-19%	
CCOC(=O)c1c(NC(=O)CSc2cn(CCNC(=O)c3cccc(C(F)(F)F)c3)c3ccccc23)sc2c1CCC2	-19.4%	
COCCCNC(=O)C1CC(=O)N(CCc2ccccc2)C1 (configuration not stated)	-5.84%	
CCOC(=O)c1c(C)[nH]c(CCC(=O)Nc2ccc(OC)c(OC)c2)c1C	-27.9%	
Cc1[nH]n(-c2ccc([N+](=O)[O-])cc2)c(=O)c1C=NCCN1CCN(C(=O)c2ccccc2F)CC1	-10.6%	
COc1ccc(C(=O)NNC(=O)c2cc(C)[nH]n2)cc1	-4.35%	
CCN1CCc2nc3sc(C(=O)Nc4ccccc4OC(F)(F)F)c(N)c3cc2C1	-23.5%	

Structure (SMILES)	activity change, negative = inhibition	Potency
O=C(c1cccc(Br)c1)N1CCN(Cc2cc(=O)n3nc(-c4ccccc4)sc3n2)CC1	-10.7%	
O=C(NCCc1ccc(Cl)cc1)c1ccc2nc(CCc3ccccc3)oc2c1	-6.71%	
CCOC(=O)c1cc(-c2ccc(OC)c(S(=O)(=O)Nc3ccc(OC)cc3OC)c2)on1	-13%	
Cc1cccc(OCCCC(=O)Nc2sc3c(c2C(N)=O)CCC(C)C3)c1 (configuration not stated)	-22.5%	
COc1cccc(C(=O)Nc2ccc(-c3cc(C(F)(F)F)nn3-c3ccccc3)cc2)c1	0%	
Cc1cc(OCCCCOc2ccc(C#N)cc2)ccc1[N+](=O)[O-]	2.11%	
CN1CCN(c2ccc(S(=O)(=O)N3CCOCC3)cc2NC(=O)CCc2ccccc2)CC1	-9.18%	
CCOc1cccc(NC(=O)c2ccc(F)c(S(=O)(=O)N(CC)c3cccc(C)c3)c2)c1	4.89%	
Cc1cc(NC(=O)C2CCC(CNS(=O)(=O)c3ccc(Br)s3)CC2)ccc1Br (configuration not stated)	-1.03%	
O=C(COc1ccccc1Cl)Nc1ccc2nc(SCC(=O)N3CCCC3)sc2c1	-12.6%	
COc1ccc(CCNC(=O)c2cn(C)c3ccc(S(=O)(=O)N(C)C4CCCCC4)cc3c2=O)cc1OC	-4.33%	
CC(=O)OC(COc1ccc(F)cc1)Cn1cnc2ccccc21 (configuration not stated)		79.4 µM (active)
CCOC(=O)N1CCN(C(=O)C2CCN(Cc3ccc(OC)cc3OC)CC2)CC1		1 µM (active)
Cc1[nH]c2ccccc2c1C(c1ccccc1)c1cccs1 (configuration not stated)	-2.63%	
CN1CCN(/N=C/c2ccc(C#N)cc2)CC1	-10.5% [at 57.1 µM]	
O=C1CC(c2ccc(F)cc2F)c2cc3c(cc2N1)OCO3 (configuration not stated)	-15.8%	
COc1ccc(-c2cc(C(F)(F)F)n3nc(-c4ccccc4)cc3n2)cc1OC	29.5%	
NC(=O)c1c(Nc2nc3c(F)cccc3s2)sc2c1CCCC2	-32.5%	
CC1CCCCN1CC(=O)N1CCCc2c1c(=O)oc1ccc(OCc3ccccc3)cc21 (configuration not stated)	-29.8%	
CCc1nccn1S(=O)(=O)c1cc(Br)ccc1Br	-1.49%	
COc1ccc(Cl)cc1NC(=O)CSc1nc2ccccc2c2nc(-c3ccccc3)nn12	-16.3%	
COc1ccc(-n2c(=O)c3ccccc3n(Cc3ccccc3Cl)c2=O)cc1	-5.46%	
CCOc1ccccc1NC(=S)N1CCN(c2cccc(C)c2C)CC1	-24.9%	
O=C1CSC2(C(=O)N(Cc3ccccc3)c3ccccc32)N1c1cccc(F)c1 (configuration not stated)	-8.97%	
CCCCNc1ccc(-c2nc(-c3ccncc3)no2)cc1[N+](=O)[O-]	-17.5%	
Cc1ccc(-n2c(N)c(C(=O)N3CCOCC3)sc2=S)c(C)c1		35.5 µM (active)
